Data reported in PubChem BioAssay (NCATS).
Several values for one entry are separate records, joined by “and”; a condition that tells them apart may be missing. Equal entries are not always repeated. Inconclusive results are not listed. Activity calls are given as the source filed them. Unless noted, calls follow the shape of the full dose curve.

Biological target: Vitamin D3 receptor (Homo sapiens) (UniProt P11473)
Assay: qHTS assay for small molecule antagonists of vitamin D receptor signaling (AID 588541);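 also: receptor activated by calcitriol during compound treatment; % is scaled to controls: 0 for no effect and ±100 for the full control effect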
Conditions: HEK293T VDR-UAS-bla, beta-lactamase ratio, antagonist mode; series mostly up to 76.7 µM; activity change, negative = inhibition: at the top concentration
Method in brief: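 VDR-UAS-bla HEK293T cells (2000/well, 2% charcoal-stripped FBS) were treated with titrated compounds plus 1-alpha,25-dihydroxyvitamin D3 (50 nM or 3 nM final) for 16 h at 37 C. CCF4 beta-lactamase fluorescence was read; Hill fits gave IC50.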

Sequence of Vitamin D3 receptor (Homo sapiens) (P11473 whole entry, looked up): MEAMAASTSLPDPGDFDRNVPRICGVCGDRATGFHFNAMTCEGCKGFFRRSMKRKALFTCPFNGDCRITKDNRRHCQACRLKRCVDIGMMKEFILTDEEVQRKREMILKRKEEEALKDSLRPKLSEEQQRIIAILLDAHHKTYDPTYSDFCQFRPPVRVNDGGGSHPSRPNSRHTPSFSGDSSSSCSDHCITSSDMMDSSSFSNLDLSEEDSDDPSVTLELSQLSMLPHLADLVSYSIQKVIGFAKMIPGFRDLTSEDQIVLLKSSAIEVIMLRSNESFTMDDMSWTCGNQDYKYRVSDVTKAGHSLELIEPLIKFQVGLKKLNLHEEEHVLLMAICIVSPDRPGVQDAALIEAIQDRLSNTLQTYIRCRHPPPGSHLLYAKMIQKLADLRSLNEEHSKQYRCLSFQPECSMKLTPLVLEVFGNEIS

| Compound | outcome | activity change, negative = inhibition |
| --- | --- | --- |
| C=C(C)[C@H]1CC=C(C)C(=O)C1 | inactive | – |
| C=CC(C)(O)CCC=C(C)C (stereo unspecified) | inactive | – |
| COS(C)(=O)=O | – | -3.99% (inactive) |

Biological target: Vitamin D3 receptor (Homo sapiens) (UniProt P11473)
Assay: qHTS assay for small molecule agonists of vitamin D receptor signaling (AID 588543);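 also: 0% = DMSO basal and 100% = reference agonist control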
Conditions: HEK293T VDR-UAS-bla, beta-lactamase ratio, 16 h; series mostly up to 76.8 µM; activation: at the top concentration
Method in brief: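 Agonist-mode beta-lactamase reporter: HEK293T VDR-UAS-bla cells in charcoal-stripped 2% FBS, compound series 16 h 37 C, CCF4 2 h RT. EC50 from Hill fit, scaled against DMSO and 50 nM calcitriol control.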

| Compound | outcome | activation |
| --- | --- | --- |
| C=C(C)[C@H]1CC=C(C)C(=O)C1 | inactive | – |
| C=CC(C)(O)CCC=C(C)C (stereo unspecified) | inactive | – |
| COS(C)(=O)=O | – | -2.98% (inactive) |

Test system: not listed separately
Assay: qHTS assay for small molecule agonists of retinoid X receptor alpha signaling (AID 588544);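 as to activation: 0% = DMSO basal wells and 100% = reference agonist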
Conditions: HEK293T RXRa-UAS-bla, beta-lactamase reporter, 18 h; 530 nm emission

| Compound | max response |
| --- | --- |
| C=C(C)[C@H]1CC=C(C)C(=O)C1 | 2.29% and 4.34% |
| C=CC(C)(O)CCC=C(C)C (stereo unspecified) | -15.4% and -5.89% |
| COS(C)(=O)=O | -12% |

Biological target: Retinoic acid receptor RXR-alpha (Homo sapiens) (UniProt P19793)
Assay: as above
Conditions: HEK293T RXRa-UAS-bla, beta-lactamase reporter, 18 h; series mostly up to 76.7 µM; activation: at the top concentration

Sequence of Retinoic acid receptor RXR-alpha (Homo sapiens) (P19793 whole entry, looked up): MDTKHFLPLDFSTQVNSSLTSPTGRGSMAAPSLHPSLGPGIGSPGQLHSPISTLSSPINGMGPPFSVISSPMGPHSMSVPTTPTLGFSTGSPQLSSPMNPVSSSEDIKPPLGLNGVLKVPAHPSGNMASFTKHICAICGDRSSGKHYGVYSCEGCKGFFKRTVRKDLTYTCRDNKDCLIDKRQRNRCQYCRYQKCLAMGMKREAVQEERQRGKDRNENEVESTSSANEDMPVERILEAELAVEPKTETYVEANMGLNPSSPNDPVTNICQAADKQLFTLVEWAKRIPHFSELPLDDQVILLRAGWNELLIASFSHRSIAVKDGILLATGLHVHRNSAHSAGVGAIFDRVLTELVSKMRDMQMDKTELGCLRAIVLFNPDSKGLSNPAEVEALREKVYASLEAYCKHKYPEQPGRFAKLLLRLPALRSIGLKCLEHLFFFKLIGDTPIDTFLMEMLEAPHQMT

| Compound | outcome | activation |
| --- | --- | --- |
| C=C(C)[C@H]1CC=C(C)C(=O)C1 | inactive | – |
| C=CC(C)(O)CCC=C(C)C (stereo unspecified) | inactive | – |
| COS(C)(=O)=O | – | 5.93% (inactive) |

Biological target: Thyroid hormone receptor beta (Homo sapiens) (UniProt P10828)
Assay: qHTS assay for small molecule agonists of thyroid hormone receptor beta signaling (AID 588545);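 also: 0% = DMSO only and 100% = 10 nM T3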
Conditions: TR-UAS-bla GripTite HEK 293, beta-lactamase ratio, agonist mode, 18 h, percent of T3 response, DMSO as zero; series mostly up to 76.7 µM; activation: at the top concentration
Method in brief: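 Efficacy and EC50 values derive from Hill fits of qHTS titration data, normalized to 10 nM T3 and DMSO-only wells. HEK 293 reporter cells were stimulated for 18 hrs at 37 C, with beta-lactamase activity measured by CCF4 fluorescence.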

Sequence of Thyroid hormone receptor beta (Homo sapiens) (P10828 whole entry, looked up): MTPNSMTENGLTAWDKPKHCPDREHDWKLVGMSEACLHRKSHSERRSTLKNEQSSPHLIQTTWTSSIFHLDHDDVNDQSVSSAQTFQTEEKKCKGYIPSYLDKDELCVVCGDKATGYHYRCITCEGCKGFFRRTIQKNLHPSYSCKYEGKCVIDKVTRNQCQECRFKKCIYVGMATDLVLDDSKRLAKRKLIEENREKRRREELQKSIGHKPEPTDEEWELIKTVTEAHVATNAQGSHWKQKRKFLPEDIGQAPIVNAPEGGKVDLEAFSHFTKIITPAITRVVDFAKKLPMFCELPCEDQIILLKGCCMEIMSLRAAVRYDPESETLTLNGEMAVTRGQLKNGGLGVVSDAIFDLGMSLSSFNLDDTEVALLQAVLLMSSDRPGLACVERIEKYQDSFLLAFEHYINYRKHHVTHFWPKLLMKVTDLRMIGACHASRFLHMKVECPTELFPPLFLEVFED

| Compound | outcome | activation |
| --- | --- | --- |
| C=C(C)[C@H]1CC=C(C)C(=O)C1 | inactive | – |
| C=CC(C)(O)CCC=C(C)C (stereo unspecified) | – | -10.6% (inactive) |
| COS(C)(=O)=O | – | -20.9% (inactive) |

Test system: not listed separately
Assay: qHTS assay for small molecule antagonists of retinoid X receptor alpha signaling (AID 588546; active = well fitted inhibition curve with a large enough effect in the signal ratio, with a control signal flat, not every such curve was filed as active; the % refers to the signal ratio;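 also: cells stimulated with 9-cis-retinoic acid as agonist; % is scaled to controls: 0 for no effect and ±100 for the full control effect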)
Conditions: HEK293T RXRa-UAS-bla, beta-lactamase ratio, antagonist mode; measured here: W530 green channel, cytotoxicity proxy
Method in brief: (§1)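 Beta-lactamase reporter inhibition, read as CCF4 fluorescence ratio (ex 405, em 460/530 nm) after 2 h at RT. HEK293T UAS-bla cells, 2500/well, were stimulated with 9-cis-RA at 500 or 100 nM final alongside test compound for 18 h at 37 C.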

| Compound | max response |
| --- | --- |
| C=C(C)[C@H]1CC=C(C)C(=O)C1 | -6.91% and -9.16% |
| C=CC(C)(O)CCC=C(C)C (stereo unspecified) | -4.18% and -11.2% |
| COS(C)(=O)=O | -12.9% |

Biological target: Retinoic acid receptor RXR-alpha (Homo sapiens) (UniProt P19793)
Assay: as above
Conditions: HEK293T RXRa-UAS-bla, beta-lactamase ratio, antagonist mode
Method in brief: as §1

| Compound | max response |
| --- | --- |
| C=C(C)[C@H]1CC=C(C)C(=O)C1 | 30% (inactive) and -16.7% (inactive) |
| C=CC(C)(O)CCC=C(C)C (stereo unspecified) | -7.55% (inactive) and -18.1% (inactive) |
| COS(C)(=O)=O | -3.69% (inactive) |

Biological target: Thyroid hormone receptor beta (Homo sapiens) (UniProt P10828)
Assay: qHTS assay for small molecule antagonists of thyroid hormone receptor beta signaling (AID 588547; active = well fitted inhibition curve with a large enough effect in the signal ratio, with a control signal flat, not every such curve was filed as active; the % refers to the signal ratio;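 also: cells stimulated with 0.4 nM T3 agonist during compound exposure; % is scaled to controls: 0 for no effect and ±100 for the full control effect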)
Conditions: TR-UAS-bla HEK293, beta-lactamase ratio, antagonist mode, 18 h
Method in brief: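 TR-UAS-bla GripTite HEK293 cells in 2% charcoal/dextran FBS medium were preincubated 4 h at 37 C, given compound (0.59 nM to 92 uM) plus 0.4 nM T3 (final) for 18 h, then CCF4 for 2 h at RT; Hill fit gave IC50.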

| Compound | activity change % (negative = inhibition) |
| --- | --- |
| C=C(C)[C@H]1CC=C(C)C(=O)C1 | 1.99% (inactive) |
| C=CC(C)(O)CCC=C(C)C (stereo unspecified) | 22.9% (inactive) and 4.85% (inactive) |
| COS(C)(=O)=O | 2.2% (inactive) |

Biological target: Voltage-gated inwardly rectifying potassium channel KCNH2 (Homo sapiens) (UniProt Q12809)
Assay: qHTS Assay for Small Molecule Inhibitors of the Human hERG Channel Activity (AID 588834; active = well fitted curve in the direction sought with a large enough effect; an effect the other way counts as inactive or inconclusive;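 also: top concentration of the series differs between compounds; % is scaled to controls: 0 for no effect and ±100 for the full control effect; lower thallium flux fluorescence means stronger hERG block; nearly all actives have a fitted effect of over 50% in size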)
Conditions: U2OS BacMam hERG, FluxOR thallium flux fluorescence; series mostly up to 46.1 µM; activity change, negative = inhibition: at the top concentration
Method in brief: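 hERG block measured as reduced thallium-dye (FluxOR) fluorescence after stimulation buffer addition, read over 2 min. Cells were hERG-BacMam-transduced U2OS exposed to compound ~10 min […]; concentration-response fitted with Hill equation for AC50.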

Sequence of Voltage-gated inwardly rectifying potassium channel KCNH2 (Homo sapiens) (Q12809 whole entry, looked up): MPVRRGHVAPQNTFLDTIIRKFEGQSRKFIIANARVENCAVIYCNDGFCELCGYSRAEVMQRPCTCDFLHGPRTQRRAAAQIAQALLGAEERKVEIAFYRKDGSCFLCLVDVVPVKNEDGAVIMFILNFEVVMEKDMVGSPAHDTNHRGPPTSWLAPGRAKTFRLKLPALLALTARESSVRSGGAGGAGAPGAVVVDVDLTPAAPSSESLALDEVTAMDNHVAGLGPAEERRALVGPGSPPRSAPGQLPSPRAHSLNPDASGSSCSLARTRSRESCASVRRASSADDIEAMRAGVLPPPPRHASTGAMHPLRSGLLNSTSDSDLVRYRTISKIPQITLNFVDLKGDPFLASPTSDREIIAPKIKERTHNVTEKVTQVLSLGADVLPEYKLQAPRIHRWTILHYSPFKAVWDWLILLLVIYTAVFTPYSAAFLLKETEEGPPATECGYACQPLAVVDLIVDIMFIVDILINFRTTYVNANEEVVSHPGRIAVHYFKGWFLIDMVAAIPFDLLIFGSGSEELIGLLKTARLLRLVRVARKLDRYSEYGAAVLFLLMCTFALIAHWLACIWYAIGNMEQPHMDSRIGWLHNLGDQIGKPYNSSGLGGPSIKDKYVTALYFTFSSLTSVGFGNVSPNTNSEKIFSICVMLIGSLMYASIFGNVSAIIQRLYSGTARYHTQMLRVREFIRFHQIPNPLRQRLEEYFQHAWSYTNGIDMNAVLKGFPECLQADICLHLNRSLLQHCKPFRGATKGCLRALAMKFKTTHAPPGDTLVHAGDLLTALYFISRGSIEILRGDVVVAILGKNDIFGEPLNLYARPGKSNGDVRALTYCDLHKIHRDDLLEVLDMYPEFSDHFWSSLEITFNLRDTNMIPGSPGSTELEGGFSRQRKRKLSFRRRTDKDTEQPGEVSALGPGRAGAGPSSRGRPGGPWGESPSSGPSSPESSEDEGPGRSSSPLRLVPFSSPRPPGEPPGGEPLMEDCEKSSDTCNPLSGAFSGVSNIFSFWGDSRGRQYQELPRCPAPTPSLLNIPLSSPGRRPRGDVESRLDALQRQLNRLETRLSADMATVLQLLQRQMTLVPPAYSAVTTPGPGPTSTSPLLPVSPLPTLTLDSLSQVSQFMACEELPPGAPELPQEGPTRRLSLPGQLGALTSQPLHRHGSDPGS

| Compound | activity change, negative = inhibition |
| --- | --- |
| C=C(C)[C@H]1CC=C(C)C(=O)C1 | 2.32% [at 92.2 µM] (inactive) |
| C=CC(C)(O)CCC=C(C)C (stereo unspecified) | 3.12% [at 92.2 µM] (inactive) |
| COS(C)(=O)=O | 6.15% [at 92.2 µM] (inactive) |

Biological target: Luciferin 4-monooxygenase (Photinus pyralis) (UniProt P08659)
Assay: Biochemical firefly luciferase enzyme assay for NPC (AID 624030; active = well fitted curve in the direction sought with a large enough effect; an effect the other way counts as inactive or inconclusive;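 also: purified P. pyralis luciferase at 10 nM with luciferin and ATP substrate; 0% = DMSO and -100% = full luciferase inhibition by PTC124 control; nearly all actives have a fitted effect of over 70% in size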)
Conditions: purified P. pyralis luciferase, luminescence, 5 min; series mostly up to 58.6 µM; activity change, negative = inhibition: at the top concentration
Method in brief: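 Counter-screen for direct inhibition of the luciferase enzyme by approved-drug library compounds, run at 10 nM enzyme in 50 mM Tris acetate (final). Luminescence was read within 5 min of enzyme-buffer addition and normalized to PTC124 versus DMSO (0%).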

Sequence of Luciferin 4-monooxygenase (Photinus pyralis) (P08659 whole entry, looked up): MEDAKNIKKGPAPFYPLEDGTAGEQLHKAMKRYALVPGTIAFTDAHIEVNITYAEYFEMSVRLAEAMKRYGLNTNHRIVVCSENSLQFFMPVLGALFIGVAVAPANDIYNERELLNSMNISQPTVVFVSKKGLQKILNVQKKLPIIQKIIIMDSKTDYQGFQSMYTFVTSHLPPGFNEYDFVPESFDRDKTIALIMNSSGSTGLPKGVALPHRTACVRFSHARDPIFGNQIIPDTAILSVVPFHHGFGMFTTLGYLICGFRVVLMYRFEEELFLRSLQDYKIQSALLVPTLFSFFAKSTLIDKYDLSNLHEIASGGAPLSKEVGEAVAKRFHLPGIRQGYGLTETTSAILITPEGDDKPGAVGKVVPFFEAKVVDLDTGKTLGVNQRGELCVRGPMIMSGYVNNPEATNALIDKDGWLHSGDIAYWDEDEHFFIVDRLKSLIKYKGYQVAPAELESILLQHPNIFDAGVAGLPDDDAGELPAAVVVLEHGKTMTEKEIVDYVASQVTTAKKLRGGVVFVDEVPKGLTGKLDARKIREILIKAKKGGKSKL

| Compound | activity change, negative = inhibition |
| --- | --- |
| C[N+](C)(C)CC(O)CC(=O)O (stereo unspecified) | 2.17% (inactive) |
| CN(C)CC/C=C1\c2ccccc2CSc2ccccc21 | 8.2% [at 24.9 µM] (inactive) |
| CC(C)N1CCN(c2ccc(OC[C@@H]3CO[C@@](Cn4cncn4)(c4ccc(Cl)cc4Cl)O3)cc2)CC1 | 5.22% [at 24.9 µM] (inactive) |
| CC12CC[C@@H]3c4ccc(OS(=O)(=O)O)cc4CC[C@H]3C1CCC2=O (stereo partly specified) | -12.4% (inactive) |
| C[C@@H]1CCC[C@H](C)N1NC(=O)c1ccc(Cl)c(S(N)(=O)=O)c1 | 1.68% [at 24.9 µM] (inactive) |
| O=C(Cc1cccs1)NC1C(=O)N2C(C(=O)[O-])=C(C[n+]3ccccc3)CSC12 (stereo unspecified) | -15.2% (inactive) |

Test system: not listed separately
Assay: S16 Schwann cell PMP22 intronic element firefly luciferase assay (AID 624032; active = well fitted curve in the direction sought with a large enough effect; an effect the other way counts as inactive or inconclusive;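 also: plate controls were DMSO for no effect and PTC124 positive control mean for full effect; nearly all actives have a fitted effect of over 30% in size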)
Conditions: S16 rat Schwann cells, PMP22 element FLuc, 24 h; series mostly up to 25.7 µM; activity change, negative = inhibition: at the top concentration
Method in brief: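 Rat S16 Schwann cells stably carrying a PMP22 intronic element-driven Fluc reporter were seeded overnight, then exposed to compounds for 24 h at 37 °C. Luminescence was normalized to PTC124 (positive control) and DMSO (0% activity).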

| Compound | activity change, negative = inhibition |
| --- | --- |
| C[N+](C)(C)CC(O)CC(=O)O (stereo unspecified) | -8.69% [at 57.5 µM] (inactive) |
| CN(C)CC/C=C1\c2ccccc2CSc2ccccc21 | -25.5% (inactive) |
| CC(C)N1CCN(c2ccc(OC[C@@H]3CO[C@@](Cn4cncn4)(c4ccc(Cl)cc4Cl)O3)cc2)CC1 | -0.272% (inactive) |
